Screening results (PubChem BioAssay)
ALOX12 inhib: blocks human 12-lipoxygenase activity | P18054 | purified 12-hLO, xylenol orange hydroperoxide absorbance | Potency, µM (series often up to 57.1 µM), without a hit: at the top dose activity change, negative = inhibition, hits mostly inhibitors | 150,000 compounds, 0.12% hits; note: potency is the fitted concentration of half-maximal effect; nearly all actives have a fitted effect of over 55% in size
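Hydroperoxide formation by human 12-lipoxygenase from 40 uM arachidonic acid was followed colorimetrically via ferric-xylenol orange complex, using the 573/405 nm absorbance ratio. Enzyme concentration was 150 nM, with 30 min reaction at room temperature.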
GLA spleen mod: inhibitors or activators of human alpha-galactosidase in spleen homogenate; human spleen homogenate, 4MU-alpha-Gal fluorescence, 40 min; Potency, µM (titrated, usually from 80 µM), for the others: at the top dose activity change, negative = inhibition, usual class: inhibitors; 240,000 compounds, 0.008% hits; AID 2107;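 note: potency is the fitted concentration of half-maximal effect; 0% = enzyme with vehicle and -100% = no enzyme basal signal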
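Human spleen homogenate (1 ug) was the enzyme source, with 4-methylumbelliferyl-alpha-D-galactopyranoside (1 mM final) in pH 5.0 citrate buffer with 0.01% Tween-20. Compounds were titrated; after 40 min at 37C, NaOH/glycine stop, 4-MU fluorescence read; AC50 from Hill fits.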
GLA inh pH 4.5: inhibitors of human alpha-galactosidase A at pH 4.5 | P06280 | purified enzyme, 4-MU-alpha-Gal fluorescence, pH 4.5 | activity change, negative = inhibition, % at 105 µM | 230,000 tested, under 10 active | AID 1467;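 note: 0% = full activity with enzyme and -100% = basal without enzyme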
PNC inhibitor: perinucleolar compartment assembly inhibition; 140,000 compounds, 3.1% hits; PC3M PTB-GFP, PNC prevalence imaging, 16 h; hits give low values; activity change (PNC), negative = inhibition, % at 10 µM;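 active = readout at or below -70, meaning at least 70% loss of cells showing the perinucleolar compartment, a nuclear body marking cancer cells; inconclusive = readout between -30 and a set limit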;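 note: plate controls were DMSO wells for no effect and camptothecin positive control wells for full effect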
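Read-out is percentage of cells bearing a perinucleolar compartment, from automated 20x imaging of fixed, Hoechst-stained PC3M PTB-GFP cells. Cells were seeded 4 h, then exposed 16 h to compound (23 nl of library stock) in duplicate plates.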
HPGD inh: HPGD (human) dehydrogenase inhibition; P15428; purified HPGD, NADH fluorescence kinetic, PGE2 substrate; Potency, µM, without a hit: at the top dose activity change, negative = inhibition, hits mostly inhibitors; 150,000 compounds, 4.3% hits; active = well fitted inhibition curve with a large enough effect, not every such curve was filed as active; inconclusive = small, poorly fitted or top-dose-only effect, or another doubt; inactive = no such curve, though single readings can be large or run the other way; note: potency is the fitted concentration of half-maximal effect
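20 nM HPGD preincubated 15 min at room temperature with compound in 50 mM Tris-HCl pH 8, 0.01% Tween 20. Started with 1 mM NAD+ and 30 uM prostaglandin E2; NADH fluorescence (360/450 nm) read 5 times over 30-s intervals, last minus first.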
ALDH1A1 block: blocks purified human ALDH1A1 activity; P00352; Purified ALDH1A1, NADH fluorescence, propionaldehyde substrate; Potency, µM (highest dose often 75.3 µM), without a hit: at the highest dose activity, negative = inhibition, hits mostly inhibitors; 220,000 compounds, 7.3% hits; AID 1030; active = well fitted inhibition curve with a large enough effect, not every such curve was filed as active; inconclusive = small, poorly fitted or top-dose-only effect, or another doubt; inactive = no such curve, though single readings can be large or run the other way;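 note: potency is the fitted concentration of half-maximal effect; plate controls were no enzyme wells and a reference inhibitor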
Target sequence (P00352 whole entry, looked up): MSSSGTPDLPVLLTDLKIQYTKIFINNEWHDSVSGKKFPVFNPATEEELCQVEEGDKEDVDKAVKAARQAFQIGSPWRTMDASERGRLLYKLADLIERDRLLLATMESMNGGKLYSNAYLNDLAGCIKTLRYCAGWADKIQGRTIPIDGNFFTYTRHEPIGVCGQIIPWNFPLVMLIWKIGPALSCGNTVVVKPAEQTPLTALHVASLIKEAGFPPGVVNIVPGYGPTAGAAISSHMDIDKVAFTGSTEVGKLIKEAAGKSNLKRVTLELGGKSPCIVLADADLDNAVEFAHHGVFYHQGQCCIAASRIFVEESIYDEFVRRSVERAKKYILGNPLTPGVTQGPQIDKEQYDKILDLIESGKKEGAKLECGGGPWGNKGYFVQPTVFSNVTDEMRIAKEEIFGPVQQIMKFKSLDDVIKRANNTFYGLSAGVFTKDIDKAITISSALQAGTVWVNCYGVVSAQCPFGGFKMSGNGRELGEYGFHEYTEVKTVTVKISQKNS
An asterisk follows results filed as active; ? = inconclusive; . = not tested or not shown; [ ] = remark or other dose. Sampled rows, rich in hits. Any-hit rate of the full collection: about 10%. Unless noted, calls come from the whole dose curve; as a rule, active = well fitted curve in the direction sought with a large enough effect; inconclusive = small, poorly fitted or top-dose-only effect, or another doubt; inactive = no such curve, though single readings can be large; an effect the other way counts as inactive or inconclusive. Unless noted, % is set by controls: 0 for no effect and ±100 for the full control effect.

SMILES	ALOX12 inhib	GLA spleen mod	GLA inh pH 4.5	PNC inhibitor	HPGD inh	ALDH1A1 block
COC(=O)/C=C/C(=O)Nc1cccnc1	-3%	-4%	3	12	.	-18%
COc1ccc(-n2c(C)cc(C(=O)COC(=O)Cn3cnc4ccccc43)c2C)cc1	-4%	7%	-19	-27	-29%	13µM*
C/C=C/OC(=O)NC(c1ccccc1)[C@]1(C(C)=O)CCCC1=O (stereo not given in full)	.	-3%[17.5 µM]	.	.	.	4%[13.5 µM]
CCOC(=O)/C=C/C(=O)OCC(=O)Nc1ccc(OC)c(Cl)c1	-3%	-9%	-18	38	-12%	?
C=CCn1c(N)c(C(=O)OCC)sc1=S	0%	3%	1	-28	-17%	-11%
CSc1ccc(S(=O)(=O)NCc2ccc(Cl)cc2Cl)cc1	-13%	-7%	-7	?	-7%	25µM*
COc1ccc(NCc2ccc(OC)c(OC)c2)cc1	-14%	-8%	-3	-12	-12%	28µM*
CCOc1ncccc1C(=O)Nc1ccc(Cl)c(S(=O)(=O)N2CCCC2)c1	.	-2%	-3	.	.	4.5µM*
Cc1nn(C)c(C(=O)NNC(=S)NCc2ccco2)c1Br	.	17%	2	.	.	?
COCCn1c(SCC(=O)Nc2ccccc2OC)nc2c(oc3ccccc32)c1=O	.	-6%	6	.	.	?
Cc1ccc(NC(=S)NC(C)CCc2ccccc2)cc1C (stereo not given)	-21%	-9%	4	17	-4%	-12%
CCCc1cc(C(=O)OC)c(NC(=O)c2cc(C)on2)s1	7%	8%	-4	-87*	-24%	9%
CCOc1ccc(OCc2cccc(C(=O)Nc3ccc(CN4CCCCC4)cc3)c2)cc1	8%	5%	-3	45	-15%	8%
O=C(C1CCC(CNS(=O)(=O)c2cccc3nsnc23)CC1)N1CC=C(c2ccccc2)CC1 (stereo not given)	5%	0%	-9	10	16µM*	18µM*
CN(c1ccccc1C(=O)Nc1ccc(S(=O)(=O)N2CCCCC2)cc1)S(C)(=O)=O	-5%	9%	2	-20	4%	-4%
Cc1ccsc1/C=C1/SC(N2CC(C)OC(C)C2)=NC1=O (stereo not given)	2%	6%	-19	14	32µM*	11µM*
COc1cccc(NC(=O)CSc2ccccn2)c1	-3%	0%	-3	-26	28µM*	20µM*
COc1cc(-c2nc(S(=O)(=O)c3ccc(C)cc3)c(N(C)C)o2)cc(OC)c1OC	2%	6%	1	20	-11%	?
CCN(CC)CCCOC(=O)C(c1ccccc1)c1ccccc1	.	4%	.	.	.	-16%
O=C(Cc1cccs1)NCc1ccc(F)cc1	-8%	-2%	-2	9	25µM*	8%
CC(C)Cn1c(=S)[nH]c2ccccc2c1=O	.	2%	10	.	.	?
CCC(C)C(=O)Nc1nc(-c2ccc3c(c2)NC(=O)CO3)cs1 (stereo not given)	-1%	-1%	1	45	-26%	20µM*
Cc1cnc(CNc2cc(-c3ccccc3C(F)(F)F)ncn2)cn1	.	0%	.	.	.	-2%
C=CCN1C(=O)S/C(=C/c2ccc(Sc3nc4ccccc4[nH]3)o2)C1=O	-1%	0%	-12	-13	-16%	10µM*
O=C(NCCOc1nc(N2CCCCC2)nc(N2CCOCC2)n1)Nc1ccccc1	-1%	-1%	-11	-107*	-8%	8.9µM*
SMILES	ALOX12 inhib	GLA spleen mod	GLA inh pH 4.5	PNC inhibitor	HPGD inh	ALDH1A1 block
CCCCN1C(=O)N(C)C2C1N(C)C(=O)N2CCCC (stereo not given)	-1%	1%	-4	-100*	-10%	-1%
O=C(NCCOC(=O)c1ccc(C(=O)OCCNC(=O)c2ccccc2)o1)c1ccccc1	-9%	-4%	2	-10	7.9µM*	?
CC(c1nccs1)N(C)C(=O)CCc1nnc(Cc2c[nH]c3ccccc23)o1 (stereo not given)	.	-4%	10	.	.	21%
O=C(CCl)N=c1sccn1Cc1ccc(Cl)cc1Cl	.	-6%	-6	.	.	28µM*
NC(=O)N/N=C/c1coc2ccc3ccccc3c2c1=O	.	8%	-4	.	.	-10%
O=C(/C=C/c1ccccc1)OC1CC(O)C2(O)C=CO[C@@H](OC3OC(CO)C(O)C(O)C3O)C12 (stereo not given in full)	-7%	?	17	.	-15%	-2%
Cc1ccccc1OCc1nc2ccccc2c(=O)n1/N=C/c1c[nH]c2ccccc12	2%	-4%	0	-123*	-3%	1%
COc1ccc(-c2cc(C(=O)N3CCCc4ccccc43)no2)cc1	-5%	-15%	-11	-13	-24%	4µM*
CS(=O)(=O)Nc1cccc(-c2cc(NCc3ccccc3)ncn2)c1	.	-1%	.	.	.	?
CCCCn1c(SCC(=O)N2CCC(C)CC2)nc2ccsc2c1=O	-10%	-3%	1	-22	-15%	11µM*
N#Cc1c(-c2ccccc2)nc(SCC(=O)N(c2ccccc2)c2ccccc2)[nH]c1=O	-1%	0%	-6	-27	28µM*	13µM*
O=C(COc1ccccc1)NC(=S)Nc1cccc(NC(=O)c2ccccc2Cl)c1	1%	-1%	-3	30	.	10µM*
CCn1c2ccccc2c2nnc(NN)nc21	-6%	-3%	3	30	-16%	16µM*
O=C(Cc1ccc(Cl)cc1)c1c(O)cc(O)cc1O	-9%	4%	-2	.	?	3%
O=C(NC[C@H](O)c1ccccc1)c1ccccc1	.	-4%	2	.	-24%	-1%
Cc1cc(C)nc(SCc2nnc(SCC(N)=O)o2)n1	.	6%	7	.	.	1%
Cc1c(NS(C)(=O)=O)cccc1-c1nc2cccnc2s1	.	1%	-3	.	.	.
CC(C)NC[C@H]1CCc2cc(CO)c([N+](=O)[O-])cc2N1	0%[25.6 µM]	6%[29.1 µM]	7	.	0%	19%[20.9 µM]
O=C(NCc1ccccc1)[C@]1(C(F)(F)F)C[C@H](CCC2CCCCC2)CCCO1	.	4%	.	.	.	.
